From PubChem BioAssay (NCATS) come the findings set out here.

Records with an inconclusive call do not appear. Calls of active or inactive are those of the source. Unless noted, calls come from the whole dose curve; as a rule, active = well fitted curve in the direction sought with a large enough effect; inconclusive = small, poorly fitted or top-dose-only effect, or another doubt; inactive = no such curve, though single readings can be large; an effect the other way counts as inactive or inconclusive.

Assay [1] is described as follows: AP1 Signaling Pathway (AID 357; active = well fitted curve in either direction with a large enough effect, not every such curve was filed as active;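 note: ME-180 reporter cells stimulated with EGF at its EC50 level; % is set by controls: 0 for no effect and ±100 for the full control effect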). As to conditions: ME-180 AP-1-bla reporter, EGF-induced, beta-lactamase ratio, 5 h; at 38 µM (top of the series). The method, boiled down:
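AP-1-bla ME-180 cells, Opti-MEM + 0.5% dialyzed FBS, plated overnight 37 °C. Cpd titration + EC50 EGF, 5 h 37 °C. CCF4 2.5 h RT; ex 405, em 460/530 ratio → %activity, AC50.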

The target in assay [2] is Cytochrome P450 1A2 (Homo sapiens) (UniProt P05177). The assay can be described thus: p450-cyp1a2 (AID 410; calls by dose curve; note: potency is the fitted concentration of half-maximal effect). A digest of the protocol:
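Luminescent demethylation readout: Luciferin-ME (100uM, equal to Km) turned over by 20nM CYP1A2 for 60 min at room temperature after NADPH regeneration addition, following 10 min compound preincubation. Normalization used 57 uM furafylline as full inhibition.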

A short description of assay [3]: NFAT Signaling Pathway (AID 444; active = well fitted curve in either direction with a large enough effect, not every such curve was filed as active;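 note: carbachol stimulus at about its EC50 of 1 µM final; % is set by controls: 0 for no effect and ±100 for the full control effect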). The conditions noted are these: Jurkat NFAT-bla M1, carbachol, beta-lactamase ratio, 5 h; at 38 µM (top of the series). The method, boiled down:
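Read-out: CCF4 FRET ratio (460 nm/530 nm) after 1 h RT dye loading, used for %activity and AC50 from titration series. Cells: Jurkat NFAT-β-lactamase/M1 line, treated with compound plus 1 uM carbachol for 5 h, 37 °C.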

Assay [4] in a line: Stat Signaling Pathway (AID 446; active = well fitted curve in either direction with a large enough effect, not every such curve was filed as active;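 note: ME-180 cervical cancer cells given 40 pM IL-6 alongside compound; SIE-controlled beta-lactamase reporter measured as 460/530 nm FRET emission ratio; % is set by controls: 0 for no effect and ±100 for the full control effect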). As to conditions: ME-180 (cervical carcinoma) SIE beta-lactamase reporter, IL-6 stimulated, 5 h; at 38 µM (top of the series). The method, boiled down:
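Emission at 460 and 530 nm (excitation 405 nm) reports SIE-controlled beta-lactamase in ME-180 cells. Cells received compound with 40 pM IL-6 for 5 hrs at 37 C; data scaled between 300 pM IL-6 and 125 nM JAK-inhibitor controls.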

For assay [5], the target named is Glucocorticoid receptor (Homo sapiens) (UniProt P04150). Description: GR-GFP Redistribution (AID 450;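 active = compounds whose dose series gives a full or clear partial fitted curve of increased nuclear translocation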; note: potency is the fitted concentration of half-maximal effect). As to conditions: U2OS GR-GFP nuclear translocation, laser cytometry, 2 h.
Glucocorticoid receptor (Homo sapiens), sequence (P04150 whole entry, looked up): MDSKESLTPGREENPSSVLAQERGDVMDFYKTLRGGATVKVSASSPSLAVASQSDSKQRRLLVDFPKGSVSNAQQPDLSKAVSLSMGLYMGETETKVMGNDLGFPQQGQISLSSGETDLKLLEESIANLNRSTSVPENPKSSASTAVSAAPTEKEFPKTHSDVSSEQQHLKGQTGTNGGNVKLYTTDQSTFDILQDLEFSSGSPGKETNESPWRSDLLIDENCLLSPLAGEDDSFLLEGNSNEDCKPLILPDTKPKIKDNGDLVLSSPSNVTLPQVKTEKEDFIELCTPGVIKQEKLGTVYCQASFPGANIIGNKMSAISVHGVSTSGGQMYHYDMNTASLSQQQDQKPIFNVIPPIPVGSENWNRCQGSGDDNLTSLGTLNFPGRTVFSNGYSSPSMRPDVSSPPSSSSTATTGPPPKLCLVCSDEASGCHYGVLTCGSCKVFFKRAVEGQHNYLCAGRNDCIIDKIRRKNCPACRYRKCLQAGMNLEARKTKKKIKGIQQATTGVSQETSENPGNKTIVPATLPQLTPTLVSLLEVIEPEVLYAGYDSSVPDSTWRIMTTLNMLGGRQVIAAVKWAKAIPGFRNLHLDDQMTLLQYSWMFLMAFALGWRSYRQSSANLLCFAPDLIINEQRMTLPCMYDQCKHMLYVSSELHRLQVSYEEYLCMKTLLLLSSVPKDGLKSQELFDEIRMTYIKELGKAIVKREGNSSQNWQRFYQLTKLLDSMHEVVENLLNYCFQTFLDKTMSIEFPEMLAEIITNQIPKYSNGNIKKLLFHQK
For assay [6] the target is unchanged. The assay can be described thus: GR-EFC Redistribution (AID 451; calls by dose curve; note: potency is the fitted concentration of half-maximal effect). The conditions noted are these: CHO-K1 GR-EFC translocation, beta-gal luminescence, 2 h. A digest of the protocol:
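Translocation of GR-ED fusion to nuclear EA restores b-gal, read by luminescence after 1 h room-temperature detection. Engineered CHO-K1 biosensor cells, 1,000/well, exposed 2 h at 37 C to titrations up to 46 uM final.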

The target in assay [7] is Mitogen-activated protein kinase 10 (Mus musculus) (UniProt Q61831). The assay can be described thus: JNK3 AlphaScreen Assay (AID 530; active = well fitted curve in either direction with a large enough effect, not every such curve was filed as active;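 note: kinase came from lysate of stimulated human HepG2 cells; signal reports phosphorylation of biotinylated GST-cJun 1-79 at Ser73 with 10 µM ATP; % is set by controls: 0 for no effect and ±100 for the full control effect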). The method, boiled down: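 qHTS titrations with 15 min compound pre-incubation before adding ATP (10 uM final). Read-out: AlphaScreen of Ser73-phosphorylated biotin-GST-cJun using HepG2 lysate JNK3 activated by IL-1β and TNFα.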
Background: Alpha assays give light when donor and acceptor beads are brought close together.

For assay [8], the target named is 3',5'-cyclic-AMP phosphodiesterase 4B (Homo sapiens) (UniProt Q07343). Description: qHTS Assay for Inhibitors of PDE-IV (AID 607; active = well fitted activation curve with a large enough effect in the main read-out, with a control signal flat, not every such curve was filed as active; note: % of control where 0% means no effect). The method, boiled down: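 The readout is membrane depolarisation from a cAMP-sensing CNG channel, detected with a potential dye at ex 535/em 590. Cells were HEK293-derived (endogenous PDE-IV) at 1000 cells/well, titrated up to 22.9 uM final.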
3',5'-cyclic-AMP phosphodiesterase 4B (Homo sapiens), sequence (Q07343 whole entry, looked up): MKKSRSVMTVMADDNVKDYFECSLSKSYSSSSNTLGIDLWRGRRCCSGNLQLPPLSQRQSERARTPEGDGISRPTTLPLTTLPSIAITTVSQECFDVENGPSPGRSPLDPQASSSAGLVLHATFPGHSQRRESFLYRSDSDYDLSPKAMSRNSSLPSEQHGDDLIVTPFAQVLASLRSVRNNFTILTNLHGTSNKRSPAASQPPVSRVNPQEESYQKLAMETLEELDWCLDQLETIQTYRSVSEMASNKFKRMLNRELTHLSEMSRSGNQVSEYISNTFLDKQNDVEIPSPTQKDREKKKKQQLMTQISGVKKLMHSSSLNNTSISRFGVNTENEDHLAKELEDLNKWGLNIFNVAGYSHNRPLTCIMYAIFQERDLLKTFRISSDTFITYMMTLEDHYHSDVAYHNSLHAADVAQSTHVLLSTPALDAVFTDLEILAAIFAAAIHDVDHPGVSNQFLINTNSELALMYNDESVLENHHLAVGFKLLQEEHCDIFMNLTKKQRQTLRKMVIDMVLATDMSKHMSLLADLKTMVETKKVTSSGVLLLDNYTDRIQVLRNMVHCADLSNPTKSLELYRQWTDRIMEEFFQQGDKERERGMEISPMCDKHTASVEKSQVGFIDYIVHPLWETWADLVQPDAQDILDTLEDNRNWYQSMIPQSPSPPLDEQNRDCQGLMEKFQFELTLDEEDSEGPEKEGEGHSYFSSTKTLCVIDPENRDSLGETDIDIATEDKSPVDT
Background: Quantitative high-throughput screening tests each substance at several concentrations.

For assay [9], the target named is Guanine nucleotide-binding protein G(i) subunit alpha-1 (Homo sapiens) (UniProt P63096). Description: qHTS Assay for Inhibitors of RGS12 GoLoco Motif Activity (Green Fluorophore) (AID 879).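 Note: 0% = labeled peptide with Gαi1 and full inhibition = labeled peptide alone without protein; negative values mean loss of peptide binding seen as reduced polarization.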 The method, boiled down:
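A drop in FITC polarization marked displacement of the FITC-tagged RGS12 GoLoco peptide (10 nM) from Gαi1 (50 nM). Compounds were incubated 10 min at room temperature in Tris pH 7.5 buffer containing 150 mM NaCl, 0.1 mM GDP and 0.05% NP40; unlabeled peptide titration served as control.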

Assay [10] in a line: qHTS Assay for Identification of Small Molecule Agonists for Thrombopoietin (TPO) Signaling Pathway (AID 917). Note: % is set by controls: 0 for no effect and ±100 for the full control effect. The method, boiled down:
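Quantitative HTS for pathway activators: compounds were pin-transferred onto IL-3-starved Ba/F3 cells expressing human TPO receptor, TPO was added at its EC50 (26 pM final), and after 24 hrs at 37 C reporter luciferase was measured.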

In assay [11] the target is Muscarinic acetylcholine receptor M1 (Rattus norvegicus) (UniProt P08482). Description: qHTS Assay for Antagonists of Acetylcholine Muscarinic M1 Receptor: Kinetic Measurement of Intracellular Calcium Response (AID 943).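 Note: Fluo-4 calcium signal as peak divided by basal fluorescence over 4 min; nearly all actives have a fitted effect of over 75% in size.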 The method, boiled down: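 Antagonism measured as reduction of carbachol-evoked (EC80, 100 nM final) calcium flux in rat M1-CHO cells after 10 min compound exposure. Fluo-4 signal read kinetically; ratio of maximal to basal fluorescence.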
Muscarinic acetylcholine receptor M1 (Rattus norvegicus), sequence (P08482 whole entry, looked up): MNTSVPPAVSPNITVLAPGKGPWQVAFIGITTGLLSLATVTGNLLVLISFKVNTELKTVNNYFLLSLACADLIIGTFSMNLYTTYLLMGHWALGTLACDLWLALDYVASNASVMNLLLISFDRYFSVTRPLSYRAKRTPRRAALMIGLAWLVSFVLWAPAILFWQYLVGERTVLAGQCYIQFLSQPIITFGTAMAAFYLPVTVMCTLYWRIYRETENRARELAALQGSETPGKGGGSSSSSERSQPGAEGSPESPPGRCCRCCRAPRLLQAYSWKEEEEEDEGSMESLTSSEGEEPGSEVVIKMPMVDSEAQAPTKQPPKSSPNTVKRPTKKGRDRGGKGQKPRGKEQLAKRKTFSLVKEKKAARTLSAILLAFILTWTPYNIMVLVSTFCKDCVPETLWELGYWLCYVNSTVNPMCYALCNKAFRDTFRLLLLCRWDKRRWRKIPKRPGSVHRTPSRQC

Assay [12] addresses Pyruvate kinase (Leishmania mexicana) (UniProt Q27686). Description: qHTS Validation Assay for Inhibitors of Leishmania Mexicana Pyruvate Kinase (AID 945).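 Note: 0% = DMSO only neutral control wells.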 The method, boiled down:
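Luminescent ATP detection (PKLight) after a 1 h room-temperature reaction of 0.2 nM LmPYK E451W mutant with 0.5 mM PEP and 0.1 mM ADP at pH 7.2. Activity is normalized to DMSO-only control wells.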

Assay [13] concerns the target Alpha-galactosidase A (Homo sapiens) (UniProt P06280). The assay can be described thus: Counterscreen for Glucocerebrosidase Inhibitors: qHTS Assay for Human alpha-Galactosidase at pH 4.5 (AID 992). Note: 0% is about no effect. The method, boiled down: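 Fluorogenic 4-MU alpha-D-galactoside (80 uM) hydrolysis, 2 nM enzyme, pH 4.5 citrate buffer + 0.005% Tween-20; 20 min RT; NaOH/glycine pH 10 stop; Ex365/Em440. Compounds titrated 0.7 nM–77 uM; Hill-equation AC50.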

The nature of assay [14]: Validation of Assay for Modulators of Lamin A Splicing (AID 1459; active = well fitted curve in the direction sought with a large enough effect in the signal ratio; the % refers to the signal ratio;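 note: cells exposed to compound for two days before reading; 0% is about no effect; ratio rise marks activators and ratio drop marks inhibitors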). The method, boiled down:
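Splicing correction is reported by an EGFP-containing lamin A minigene in stably transfected S3 HeLa cells, while DsRed2 controls for viability and nonspecific signal. Cells are exposed to compounds for 48 hrs before the GFP over RFP ratio is taken.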

Assay [15] is described as follows: qHTS Assay for Lipid Storage Modulators (AID 1519; calls by dose curve). The conditions noted are these: Drosophila S3 cells, BODIPY lipid droplet/cell ratio, laser cytometry, cells loaded with oleic acid. The method, boiled down: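 Cells seeded at 5,000 per well were treated with compounds over a concentration series and loaded with oleic acid (400 uM, as added). Lipid droplet fluorescence (488 nm excitation, 500-530 nm channel) was read by laser-scanning cytometry and normalized to 20 uM Triacsin C.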

The nature of assay [16]: Counterscreen for APE1 Inhibitors: Fluorescent Dye Displacement Validation Assay (AID 1707).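 Note: plate controls were ThO with dsDNA and no compound for no effect and ThO without dsDNA for full effect.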 A digest of the protocol:
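Endpoint fluorescence read at 480 nm excitation / 540 nm emission; DNA-binding compounds lower signal by displacing 250 nM Thiazole Orange from 50 nM dsDNA containing a tetrahydrofuran abasic site, Tris-HCl pH7.5 buffer with NaCl and MgCl2.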

Assay [17] concerns the target Endonuclease 4 (Escherichia coli (strain K12)) (UniProt P0A6C1). The assay can be described thus: Counterscreen for APE1 Inhibitors: qHTS Validation Assay for Inhibitors of Endonuclease IV (AID 1708). Note: % is set by controls: 0 for no effect and ±100 for the full control effect. The method, boiled down: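 Incision of a double-stranded 50 nM TAMRA/BHQ-2 abasic substrate was followed kinetically (525/598 nm, reads every 60 s) after 15 min enzyme–compound preincubation with 2 nM EndoIV in pH 7.5 Tris buffer with MgCl2, DTT and Tween-20; concentration-response format.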
For orientation: The purpose of a counterscreen is to sort out artefacts and off-target activity.

Alpha-galactosidase A (Homo sapiens), sequence (P06280 whole entry, looked up): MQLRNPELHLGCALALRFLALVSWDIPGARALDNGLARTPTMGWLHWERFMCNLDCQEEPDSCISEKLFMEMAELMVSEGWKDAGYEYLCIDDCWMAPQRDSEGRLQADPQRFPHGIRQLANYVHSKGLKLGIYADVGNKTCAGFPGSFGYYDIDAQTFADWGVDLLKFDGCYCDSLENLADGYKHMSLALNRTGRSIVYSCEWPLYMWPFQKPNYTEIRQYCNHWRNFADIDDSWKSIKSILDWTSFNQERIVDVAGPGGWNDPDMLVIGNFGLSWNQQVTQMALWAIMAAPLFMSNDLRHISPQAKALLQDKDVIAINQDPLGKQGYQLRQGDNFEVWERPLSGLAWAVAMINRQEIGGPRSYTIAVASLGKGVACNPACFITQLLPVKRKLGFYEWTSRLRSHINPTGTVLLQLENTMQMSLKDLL
Pyruvate kinase (Leishmania mexicana), sequence (Q27686 2-499 E452W): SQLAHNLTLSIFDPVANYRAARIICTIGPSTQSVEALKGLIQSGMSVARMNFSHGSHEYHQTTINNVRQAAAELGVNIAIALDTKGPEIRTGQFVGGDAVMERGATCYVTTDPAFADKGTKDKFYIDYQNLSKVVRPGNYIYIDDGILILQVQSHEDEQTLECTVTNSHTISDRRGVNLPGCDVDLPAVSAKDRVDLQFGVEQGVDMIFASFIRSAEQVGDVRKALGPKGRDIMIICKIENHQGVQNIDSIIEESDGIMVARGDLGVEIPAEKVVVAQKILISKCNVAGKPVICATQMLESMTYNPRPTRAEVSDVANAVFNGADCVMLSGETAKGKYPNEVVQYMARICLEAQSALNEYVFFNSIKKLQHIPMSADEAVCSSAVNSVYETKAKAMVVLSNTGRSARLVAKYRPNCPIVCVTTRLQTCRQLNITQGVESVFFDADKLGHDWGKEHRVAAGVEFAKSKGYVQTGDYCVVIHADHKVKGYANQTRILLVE
Cytochrome P450 1A2 (Homo sapiens), sequence (P05177 whole entry, looked up): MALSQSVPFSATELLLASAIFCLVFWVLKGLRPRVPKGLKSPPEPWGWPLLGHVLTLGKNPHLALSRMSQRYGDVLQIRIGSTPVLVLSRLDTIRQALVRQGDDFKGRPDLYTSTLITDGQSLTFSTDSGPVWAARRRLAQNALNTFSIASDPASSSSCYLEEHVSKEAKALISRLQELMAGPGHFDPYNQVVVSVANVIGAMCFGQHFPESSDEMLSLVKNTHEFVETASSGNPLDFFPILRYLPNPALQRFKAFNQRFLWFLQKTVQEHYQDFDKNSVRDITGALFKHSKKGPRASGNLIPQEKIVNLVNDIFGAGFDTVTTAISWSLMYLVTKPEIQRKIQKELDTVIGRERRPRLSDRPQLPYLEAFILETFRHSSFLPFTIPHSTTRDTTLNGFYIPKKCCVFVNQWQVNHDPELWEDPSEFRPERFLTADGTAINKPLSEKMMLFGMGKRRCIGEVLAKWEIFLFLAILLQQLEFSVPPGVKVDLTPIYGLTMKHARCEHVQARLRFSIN
Guanine nucleotide-binding protein G(i) subunit alpha-1 (Homo sapiens), sequence (P63096 whole entry, looked up): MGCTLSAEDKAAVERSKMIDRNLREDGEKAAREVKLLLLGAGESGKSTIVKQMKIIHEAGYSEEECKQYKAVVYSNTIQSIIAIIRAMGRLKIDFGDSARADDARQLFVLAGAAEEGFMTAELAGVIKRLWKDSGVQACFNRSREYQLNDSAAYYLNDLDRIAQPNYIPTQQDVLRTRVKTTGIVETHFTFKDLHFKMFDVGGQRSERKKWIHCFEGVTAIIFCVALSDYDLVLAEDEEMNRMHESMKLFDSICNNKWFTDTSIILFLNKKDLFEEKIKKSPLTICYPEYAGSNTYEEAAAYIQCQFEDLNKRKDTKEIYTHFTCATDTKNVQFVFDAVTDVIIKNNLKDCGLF

On to `CCCn1c(=O)c2[nH]c(-c3ccc(OCC(=O)Nc4ccc(C#N)cc4)cc3)nc2n(CCC)c1=O`, for which the activity change, negative = inhibition in assay [1] was -2.44% (inactive); in [3], -7.64% (inactive); in assay [15] (at 57.5 µM (top of the series)), 1.01% (inactive). Besides, the Potency was 31.6 µM (active) in assay [2], > 46 µM (inactive) in assay [5] and > 46 µM (inactive) in [6]. In assay [4], the activity, negative = inhibition is -13.8% (inactive). In addition, the Potency result in assay [7], in assay [8], in assay [10], in assay [11], in [12] and in assay [16] was “inactive” in each case. Besides, the Potency result in [17] is “inactive”. Further, the result in [9], in assay [13] and in assay [14] was inactive. In addition, the max response in assay [15] (measured here: cell count channel max response) was -12.2%; in [15] (measured here: lipid channel max response) it was -10.7%.
